Assay results: the supplement of paper PMC11732987, “Enantioselective OTUD7B fragment discovery through chemoproteomics screening and high-throughput optimisation” (Communications Chemistry, 2025)
Values without a mark were called inactive.

What was measured:
Test in all cases: log2 ratio of Biotin-Ahx-Ub-VS probe labelling (fragment/DMSO); higher = less target engagement (more negative = stronger competition), active = hit call of the paper (q ≤ 0.05, log2 ratio ≤ -1)
Settings in all cases: compound concentration: 200 uM; treatment time: 3 h
ALG13 = molecular target: T1, ALG13 (UniProt Q9NP73)
T1 sequence (whole entry): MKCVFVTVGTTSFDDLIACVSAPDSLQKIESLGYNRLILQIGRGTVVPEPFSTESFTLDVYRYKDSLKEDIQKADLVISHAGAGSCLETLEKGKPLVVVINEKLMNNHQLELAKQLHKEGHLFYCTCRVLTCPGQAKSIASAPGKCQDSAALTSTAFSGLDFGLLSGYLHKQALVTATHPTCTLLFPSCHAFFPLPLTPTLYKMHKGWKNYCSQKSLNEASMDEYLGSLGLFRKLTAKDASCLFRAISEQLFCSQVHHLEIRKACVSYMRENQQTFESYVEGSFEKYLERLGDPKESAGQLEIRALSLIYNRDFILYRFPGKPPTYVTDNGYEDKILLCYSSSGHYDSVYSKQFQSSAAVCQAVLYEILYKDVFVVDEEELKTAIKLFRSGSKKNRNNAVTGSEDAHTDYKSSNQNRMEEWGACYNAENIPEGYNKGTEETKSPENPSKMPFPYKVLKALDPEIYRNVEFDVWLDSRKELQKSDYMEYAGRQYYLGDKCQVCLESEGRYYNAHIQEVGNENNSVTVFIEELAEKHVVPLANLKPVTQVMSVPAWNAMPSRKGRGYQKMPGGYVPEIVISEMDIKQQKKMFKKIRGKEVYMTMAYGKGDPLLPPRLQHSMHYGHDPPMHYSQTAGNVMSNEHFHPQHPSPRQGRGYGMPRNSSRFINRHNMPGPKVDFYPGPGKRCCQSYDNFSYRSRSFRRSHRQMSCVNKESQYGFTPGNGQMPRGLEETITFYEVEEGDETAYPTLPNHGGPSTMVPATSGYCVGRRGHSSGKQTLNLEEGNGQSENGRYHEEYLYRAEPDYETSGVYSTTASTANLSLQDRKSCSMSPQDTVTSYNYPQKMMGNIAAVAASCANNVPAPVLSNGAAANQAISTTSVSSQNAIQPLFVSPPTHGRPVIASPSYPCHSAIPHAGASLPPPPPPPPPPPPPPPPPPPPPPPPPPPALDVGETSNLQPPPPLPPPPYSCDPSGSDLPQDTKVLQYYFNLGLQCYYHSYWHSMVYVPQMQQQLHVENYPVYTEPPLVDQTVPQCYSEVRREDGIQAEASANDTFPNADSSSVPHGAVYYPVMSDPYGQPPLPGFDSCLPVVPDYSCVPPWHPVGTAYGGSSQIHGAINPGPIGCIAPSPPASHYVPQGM
Summary of the method: (§1)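 HEK293T lysate (495 µg per sample, in Tris/CHAPS/IGEPAL buffer with protease inhibitors) was treated in triplicate with fragment at 200 µM or with DMSO for 3 h. It was then treated with Biotin-Ahx-Ub-VS (0.5 µM final) for 1 h. Labelled DUBs were NeutrAvidin-enriched, digested with LysC and trypsin, and run by diaPASEF LC-MS/MS. Spectronaut label-free quantities were global-median-normalised. Values are average log2 ratios fragment/DMSO by unpaired t-test, using proteins with ≥2 unique peptides.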

ATXN3 = ATXN3 (UniProt P54252)
Summary of the method: as §1

BAP1 = molecular target: T2, BAP1 (UniProt Q92560)
T2 sequence (whole entry): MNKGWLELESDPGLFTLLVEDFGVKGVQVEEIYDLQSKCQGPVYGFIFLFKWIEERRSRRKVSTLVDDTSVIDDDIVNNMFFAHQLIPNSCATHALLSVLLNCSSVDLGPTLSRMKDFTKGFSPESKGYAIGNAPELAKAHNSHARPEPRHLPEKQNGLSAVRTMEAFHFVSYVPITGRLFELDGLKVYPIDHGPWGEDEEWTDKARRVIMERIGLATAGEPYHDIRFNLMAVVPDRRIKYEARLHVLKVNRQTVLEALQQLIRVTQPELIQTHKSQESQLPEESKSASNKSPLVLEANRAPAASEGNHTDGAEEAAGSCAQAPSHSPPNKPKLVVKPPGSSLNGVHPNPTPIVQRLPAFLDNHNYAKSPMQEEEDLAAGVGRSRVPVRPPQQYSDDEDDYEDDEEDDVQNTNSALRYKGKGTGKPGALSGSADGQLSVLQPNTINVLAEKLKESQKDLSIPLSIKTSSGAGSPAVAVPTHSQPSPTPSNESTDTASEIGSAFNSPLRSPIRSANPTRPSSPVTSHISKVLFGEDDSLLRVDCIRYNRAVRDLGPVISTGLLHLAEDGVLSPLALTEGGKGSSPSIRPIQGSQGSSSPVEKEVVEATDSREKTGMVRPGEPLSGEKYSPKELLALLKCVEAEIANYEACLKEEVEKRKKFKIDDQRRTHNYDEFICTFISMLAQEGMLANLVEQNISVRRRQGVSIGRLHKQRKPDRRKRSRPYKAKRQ
Summary of the method: as §1

EIF3F = EIF3F (UniProt O00303)
Summary of the method: as §1

EIF3H = EIF3H (UniProt O15372)
Summary of the method: as §1

FAM105A = molecular target: T3, FAM105A (UniProt Q9NUU6)
T3 sequence (whole entry): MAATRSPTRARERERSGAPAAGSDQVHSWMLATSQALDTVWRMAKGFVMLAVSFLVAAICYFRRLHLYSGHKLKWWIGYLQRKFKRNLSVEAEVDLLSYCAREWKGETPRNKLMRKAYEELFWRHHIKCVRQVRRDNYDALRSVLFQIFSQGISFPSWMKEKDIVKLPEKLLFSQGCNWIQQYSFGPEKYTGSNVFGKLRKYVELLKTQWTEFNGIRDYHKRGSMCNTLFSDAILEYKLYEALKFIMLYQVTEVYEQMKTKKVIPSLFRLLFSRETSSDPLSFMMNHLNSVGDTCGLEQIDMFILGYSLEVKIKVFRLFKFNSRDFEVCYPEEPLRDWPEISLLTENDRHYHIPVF
Summary of the method: as §1

OTUB1 = OTUB1 (UniProt Q96FW1)
Summary of the method: as §1

OTUD4 = molecular target: T4, OTUD4 (UniProt Q01804)
T4 sequence (whole entry): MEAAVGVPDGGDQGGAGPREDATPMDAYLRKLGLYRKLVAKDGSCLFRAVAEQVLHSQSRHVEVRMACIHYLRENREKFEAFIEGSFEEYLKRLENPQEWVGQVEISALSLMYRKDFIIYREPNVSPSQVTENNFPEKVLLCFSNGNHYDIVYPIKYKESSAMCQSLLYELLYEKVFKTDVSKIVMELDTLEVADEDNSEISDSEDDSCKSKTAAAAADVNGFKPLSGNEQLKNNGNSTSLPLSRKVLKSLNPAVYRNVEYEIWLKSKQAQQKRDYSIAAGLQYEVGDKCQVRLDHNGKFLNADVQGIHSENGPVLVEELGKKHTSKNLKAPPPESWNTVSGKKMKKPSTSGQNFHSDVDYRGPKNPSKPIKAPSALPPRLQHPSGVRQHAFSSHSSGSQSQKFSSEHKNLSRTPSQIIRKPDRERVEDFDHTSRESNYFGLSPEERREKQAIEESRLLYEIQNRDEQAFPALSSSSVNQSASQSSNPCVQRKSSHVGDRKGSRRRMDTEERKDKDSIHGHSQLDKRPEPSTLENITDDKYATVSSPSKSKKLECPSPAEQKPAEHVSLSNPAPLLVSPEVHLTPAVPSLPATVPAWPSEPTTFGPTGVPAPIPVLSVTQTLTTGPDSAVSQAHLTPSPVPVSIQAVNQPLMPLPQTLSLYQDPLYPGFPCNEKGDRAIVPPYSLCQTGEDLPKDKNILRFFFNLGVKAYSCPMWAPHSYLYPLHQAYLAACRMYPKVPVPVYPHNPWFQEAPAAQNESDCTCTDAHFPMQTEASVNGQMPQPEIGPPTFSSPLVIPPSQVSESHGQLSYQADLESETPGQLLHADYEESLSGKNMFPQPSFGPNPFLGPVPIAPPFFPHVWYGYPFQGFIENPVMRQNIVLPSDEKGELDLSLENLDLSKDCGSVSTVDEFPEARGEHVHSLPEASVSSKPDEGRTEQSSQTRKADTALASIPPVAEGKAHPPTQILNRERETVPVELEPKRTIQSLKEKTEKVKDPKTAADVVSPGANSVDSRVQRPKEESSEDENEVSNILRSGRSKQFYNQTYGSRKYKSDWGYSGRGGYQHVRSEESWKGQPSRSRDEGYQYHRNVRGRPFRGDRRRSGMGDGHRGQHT
Summary of the method: as §1

OTUD5 = molecular target: T5, OTUD5 (UniProt Q96G74)
T5 sequence (whole entry): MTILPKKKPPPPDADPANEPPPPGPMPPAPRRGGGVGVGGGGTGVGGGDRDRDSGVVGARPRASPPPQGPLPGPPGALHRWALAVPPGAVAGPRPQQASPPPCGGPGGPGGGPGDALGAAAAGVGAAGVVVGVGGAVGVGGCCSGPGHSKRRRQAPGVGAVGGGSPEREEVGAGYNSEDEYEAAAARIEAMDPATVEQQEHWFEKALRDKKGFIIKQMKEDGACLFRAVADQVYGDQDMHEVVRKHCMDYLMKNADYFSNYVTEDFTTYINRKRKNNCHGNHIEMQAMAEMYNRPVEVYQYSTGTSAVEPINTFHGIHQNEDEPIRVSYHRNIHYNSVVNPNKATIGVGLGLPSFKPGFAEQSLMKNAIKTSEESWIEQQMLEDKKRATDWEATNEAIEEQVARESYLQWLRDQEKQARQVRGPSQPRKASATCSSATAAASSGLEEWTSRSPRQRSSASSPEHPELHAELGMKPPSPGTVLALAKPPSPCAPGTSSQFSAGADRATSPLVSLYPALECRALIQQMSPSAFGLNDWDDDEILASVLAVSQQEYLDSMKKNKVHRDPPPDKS
Summary of the method: as §1

EIF3F, sequence (O00303 whole entry): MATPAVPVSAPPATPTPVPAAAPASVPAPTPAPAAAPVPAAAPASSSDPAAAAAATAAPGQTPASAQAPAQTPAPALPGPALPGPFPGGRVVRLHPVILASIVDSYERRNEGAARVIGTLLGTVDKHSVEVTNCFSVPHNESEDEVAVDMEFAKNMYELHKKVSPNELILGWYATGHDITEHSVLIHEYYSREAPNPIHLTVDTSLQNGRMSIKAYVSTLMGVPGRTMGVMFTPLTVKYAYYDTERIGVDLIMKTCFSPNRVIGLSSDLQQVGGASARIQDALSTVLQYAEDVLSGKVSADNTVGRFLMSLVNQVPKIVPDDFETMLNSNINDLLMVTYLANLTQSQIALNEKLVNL
EIF3H, sequence (O15372 whole entry): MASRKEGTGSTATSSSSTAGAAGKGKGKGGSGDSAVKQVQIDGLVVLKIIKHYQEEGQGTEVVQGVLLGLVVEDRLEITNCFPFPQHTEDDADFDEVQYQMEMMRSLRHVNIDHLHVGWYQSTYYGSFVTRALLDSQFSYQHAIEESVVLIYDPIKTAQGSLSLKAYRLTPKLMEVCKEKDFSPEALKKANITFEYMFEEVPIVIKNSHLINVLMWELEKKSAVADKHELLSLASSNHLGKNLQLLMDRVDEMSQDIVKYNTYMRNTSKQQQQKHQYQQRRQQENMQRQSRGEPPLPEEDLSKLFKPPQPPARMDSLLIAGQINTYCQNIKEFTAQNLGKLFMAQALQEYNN
ATXN3, sequence (P54252 whole entry): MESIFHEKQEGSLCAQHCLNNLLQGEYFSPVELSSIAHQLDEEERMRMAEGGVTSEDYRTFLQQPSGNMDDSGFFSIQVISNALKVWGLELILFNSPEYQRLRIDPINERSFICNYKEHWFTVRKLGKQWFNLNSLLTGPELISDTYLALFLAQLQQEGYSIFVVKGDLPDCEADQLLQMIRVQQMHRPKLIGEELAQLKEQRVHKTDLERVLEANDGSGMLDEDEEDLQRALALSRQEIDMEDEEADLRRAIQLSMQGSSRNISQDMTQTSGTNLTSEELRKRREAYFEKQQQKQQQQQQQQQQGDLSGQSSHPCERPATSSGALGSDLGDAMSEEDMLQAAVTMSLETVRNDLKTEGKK
OTUB1, sequence (Q96FW1 whole entry): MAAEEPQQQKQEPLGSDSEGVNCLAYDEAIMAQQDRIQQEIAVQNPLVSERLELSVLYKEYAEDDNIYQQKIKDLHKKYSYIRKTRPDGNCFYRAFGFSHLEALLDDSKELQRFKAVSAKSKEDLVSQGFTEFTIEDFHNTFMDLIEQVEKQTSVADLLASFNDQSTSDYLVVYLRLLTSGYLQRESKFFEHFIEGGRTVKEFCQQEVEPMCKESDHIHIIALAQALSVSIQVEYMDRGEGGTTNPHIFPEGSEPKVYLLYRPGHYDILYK

## CC(NC(=O)CCl)c1ccc2[nH]ncc2c1 (centres undefined)
ALG13
  log2 ratio of Biotin-Ahx-Ub-VS probe labelling: 0.186
ATXN3
  log2 ratio of Biotin-Ahx-Ub-VS probe labelling: -0.431
BAP1
  log2 ratio of Biotin-Ahx-Ub-VS probe labelling: -3.42 (active)
EIF3F
  log2 ratio of Biotin-Ahx-Ub-VS probe labelling: -0.607
EIF3H
  log2 ratio of Biotin-Ahx-Ub-VS probe labelling: -0.275
FAM105A
  log2 ratio of Biotin-Ahx-Ub-VS probe labelling: -0.234
OTUB1
  log2 ratio of Biotin-Ahx-Ub-VS probe labelling: -0.374
OTUD4
  log2 ratio of Biotin-Ahx-Ub-VS probe labelling: -0.637
OTUD5
  log2 ratio of Biotin-Ahx-Ub-VS probe labelling: -0.509
